Measured values reported in PubChem BioAssay AID1347170 (National Center for Advancing Translational Sciences (NCATS), 2019).
Inconclusive results are not listed. Activity calls are given as the source filed them. Calls come from the whole dose curve; as a rule, active = well fitted cell-killing curve with a large enough effect; inconclusive = small, poorly fitted or top-dose-only effect, or another doubt; inactive = flat fitted curve, though single readings scatter.

test: Vero cells viability counterscreen for qRT-PCR qHTS assay of selected Zika virus inhibitors; settings: CellTiter-Glo ATP luminescence, 24 h; series mostly up to 41.8 µM
Source text: Assay Submitters (PI): Avindra Nath, Ph.D., National Institute of Neurological Disorders and Stroke (NINDS), Bethesda, MD Radhakrishnan Padmanabhan, Ph.D., Georgetown University (GU), Washington D.C. Zika Virus causes congenital defects, including microcephaly and is associated with Guillain-Barre syndrome, eningoencephalitis and myelitis in infected adult. […] Using a target-based approach, we hope to establish a screening paradigm to uncover novel, cell-active NS2B-NS3 protease (Zika Virus) specific inhibitors from NCATS' collection of small molecules using qHTS. […] Four assay panel was created to identify potential Zika Virus inhibitors. Namely, (1) GU unlinked NS2B-NS3 AMC tagged protease qHTS, (2) GU unlinked NS2B-NS3 Rhodamine tagged protease qHTS, (3) NINDS linked NS2B-NS3 AMC tagged protease qHTS, (4) NINDS linked NS2B-NS3 Rhodamine tagged protease qHTS. Inhibitors of the Zika virus primary screens are confirmed using qRT-PCR secondary assays, mCherry orthogonal assay, and Vero cells viability counterscreen. Cytotoxic compounds identified in the Vero cell viability counterscreen were excluded from the list of potential Zika virus inhibitors. Early Translation Branch (ETB) National Center for Advancing Translational Sciences (NCATS), Rockville, MD National Institute of Health (NIH), Bethesda, Maryland
Vero Cell Viability Assay: Vero cell cytotoxicity was determined using a luminescent readout with CellTiter Glo reagent (Promega, Madison, WI), which is based on measuring the ATP content within cells. Briefly, 4 uL of Vero cells at 2.5 x 10^5 cells/mL in DMEM containing 4% FBS were dispensed into 1536-well solid bottom tissue treated white plate using a Multidrop Combi dispenser (Thermo Scientific). Plates were incubated at 37 degrees C, 95% humidity, and 5% CO2 overnight to allow for cell attachment. Compounds were dissolved in DMSO at different concentrations and transferred via pintool (Wako Automation), for a final concentration of 57 uM - 0.029 uM. Plates were again incubated for 24 hours, followed by a 2 uL addition of CellTiter Glo. Finally, plates were incubated for 30 minutes at 37 degrees C and 5% CO2 before being read on a ViewLux (Perkin Elmer) for luminescence.

| Structure (SMILES) | outcome |
| --- | --- |
| CCCCCOc1cc2c(cc1-c1cc(/C=C/C(=O)O)ccc1O)C(C)(C)CCC2(C)C | inactive |
| Cc1cc(SCc2sc(-c3ccc(C(F)(F)F)c(F)c3)nc2C)ccc1OCC(=O)O | inactive |
| CN(C)[C@@H]1C(=O)C(C(N)=O)=C(O)[C@@]2(O)C(=O)C3=C(O)c4c(O)ccc(Cl)c4[C@@](C)(O)[C@H]3C[C@@H]12 | inactive |
| O=C1OC(c2ccc(O)c(S(=O)(=O)O)c2)(c2ccc(O)c(S(=O)(=O)O)c2)c2c(Br)c(Br)c(Br)c(Br)c21 | inactive |
| C[C@]12CC[C@@H]3c4ccc(OC(=O)N(CCCl)CCCl)cc4CC[C@H]3[C@@H]1CC[C@@H]2O | inactive |
| CN(C)[C@@H]1C(=O)C(C(N)=O)=C(O)[C@@]2(O)C(=O)C3=C(O)c4c(O)cccc4[C@@](C)(O)[C@H]3C[C@@H]12 | inactive |
| Oc1c(Cl)c(Cl)c(Cl)c(Cl)c1Cl | inactive |
| CC(=O)c1c(O)c(C)c(O)c(Cc2c(O)c3c(c(C(=O)/C=C/c4ccccc4)c2O)OC(C)(C)C=C3)c1O | inactive |
| O=C(Nc1ccc(Br)cc1)c1cc(Br)cc(Br)c1O | inactive |
